# Sampled rows, rich in hits. Any-hit rate of the full collection: about 19%.
# TDP1 cell noCPT – qHTS for Inhibitors of human tyrosyl-DNA phosphodiesterase 1 (TDP1): qHTS in cells in absence of CPT | DT40 Tdp1-/- hTDP1 cells, no CPT, ATP luminescence, 48 h | AID 686978, 2013 | Potency, µM (top dose mostly 46.2 µM), for inactives: top-dose activity change, negative = growth inhibition, actives largely listed as inhibitors | actives 15% (n = 420,000); also: potency is read from the fitted curve at half-maximal effect; nearly all actives have a fitted effect of over 55% in size
#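 A cellular qHTS used chicken DT40 cells lacking endogenous Tdp1 but carrying stably transfected human TDP1. Compounds were applied without camptothecin, and cell growth kinetics were judged by ATP-dependent luminescence after ≥48 hr.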
# IL1B secr inh – inflammasome signaling inhibition, IL-1 beta readout; THP-1 LPS/ATP IL-1B secretion, AlphaLISA, 16 h; hits give low values; activity change, % at 57.5 µM; actives 4.7% (n = 360,000); AID 743279; in the data active = activity change below about -50%; inconclusive = mostly about -30% to -49%
#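 THP-1 cells pretreated 1 hr with compounds (up to 57.5 uM final), then stimulated with LPS (250 ng/mL final) plus ATP (1.25 mM final); secreted IL-1B measured by AlphaLISA after 16 hr, decreased signal indicating inhibition.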
# HT1080NT lethal – kills 2HG-producing HT-1080-NT fibrosarcoma cells; HT-1080-NT fibrosarcoma viability, CellTiter-Glo ATP luminescence, 48 h; Potency, µM (series often up to 46.1 µM), for the others: at the highest dose activity, negative = less viability, usual class: cytotoxic; actives 1.6% (n = 360,000); AID 686970;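 also: NT is the 2HG producing partner of a matched IDH1 knockdown line; potency is read from the fitted curve at half-maximal effect; 0% = DMSO-treated cells and -100% = media-only wells without cells; nearly all actives have a fitted effect of over 55% in size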
#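 HT-1080-NT; 750 cells/well; 5% FBS RPMI; 48 h compound, 37 degrees C; CellTiter-Glo luminescence; curve fitting and curve-class assignment.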
# HT1080 IDH1KD tx – kills HT-1080 cells with IDH1 knockdown; HT-1080 IDH1 knockdown viability, ATP luminescence, 48 h; Potency, µM (series often up to 46.1 µM), for inactives: top-dose activity, negative = toxicity, actives largely listed as cytotoxic; actives 2% (n = 360,000); AID 686971;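 also: potency is read from the fitted curve at half-maximal effect; 0% = DMSO wells and -100% = cell-free medium wells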
#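 Luminescent ATP read-out (CellTiter-Glo, 10 min at room temperature) after 48 h compound exposure at 37 °C gave viability of IDH1-knockdown HT-1080 cells. Activity was normalised to DMSO and cell-free wells, then fitted as concentration-response curves.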
# DT40 TDP1 CPT – growth inhibition of DT40 Tdp1-/-;hTDP1 cells with camptothecin (screen for TDP1 inhibitors); actives 12% (n = 420,000); Potency, µM (top dose mostly 46.2 µM), inactives show top-dose activity change, negative = growth inhibition, actives largely listed as inhibitors; chicken DT40 Tdp1-/-;hTDP1 cells + 20 nM CPT, ATP luminescence, 48 h; AID 686979; also: potency is read from the fitted curve at half-maximal effect; nearly all actives have a fitted effect of over 55% in size
#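 Chicken DT40 Tdp1-/- cells stably complemented with human TDP1 were seeded at 400 cells/well in medium containing 20 nM camptothecin, exposed to pin-transferred compounds, and grown at 37 °C for at least 48 hr. Viability was read as ATP luminescence.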
# An asterisk follows results filed as active; u = inconclusive; x = not tested or not shown; [ ] = another dose, or the depositor's remark. Unless noted, calls follow the shape of the dose curve; as a rule, active = well fitted curve in the direction sought with a large enough effect; inconclusive = small, poorly fitted or top-dose-only effect, or another doubt; inactive = no such curve, though single readings can be large; an effect the other way counts as inactive or inconclusive. Unless noted, % is scaled to controls: 0 for no effect and ±100 for the full control effect.
SMILES,TDP1 cell noCPT,IL1B secr inh,HT1080NT lethal,HT1080 IDH1KD tx,DT40 TDP1 CPT
CCCN1C(=O)C(O)(C2COC(C)(C)CC2=O)c2ccccc21 (stereo unspecified),13µM*,11.4,10.2%,u,3.66µM*
COc1ccc(NC(=O)CCc2c(C)nc3nc(C)nn3c2C)cc1,-17.9%,-4.1,7.6%,11.4%,-13.6%
O=C(Nc1nc2c(F)cccc2s1)c1ccc([N+](=O)[O-])o1,16.4µM*,-12.2,1.4%,-6.6%,13µM*
Cc1ccc(NC(=O)c2ccncc2)cc1[N+](=O)[O-],-28.5%,-1.5,3.3%,16.8%,-4.2%
O=C(CSC1=NCCS1)N1CCOCC1,-28.4%,13.0,21.1%,7.3%,-0.9%
COc1ccccc1OCC(=O)Nc1nonc1NC(=O)COc1ccccc1OC,6.9%,3.7,15.6%,27.0%,-6.4%
CCC(C)Sc1ccc([C@@H]2[C@H]3C(=O)N(CC)C(=O)[C@H]3[C@]3(C(=O)OC)CCCN23)cc1OC (stereo partly specified),23.1µM*,-5.8,0.9%,0.2%,23.1µM*
COc1cc2ncnc(NCc3cccs3)c2cc1OC,-25.5%,-6.2,6.8%,0.0%,u
C[C@H](CO)N1C[C@H](C)[C@@H](CN(C)Cc2ccc(C(F)(F)F)cc2)OCc2cnnn2CCCC1=O,u,4.2,-2.5%,-6.2%,25.9µM*
O=C(Cn1cnc2ccccc21)N/N=C/C(Br)=C/c1ccccc1,23.1µM*,u,u,u,6.51µM*
OCCNCc1cc(Br)ccc1OCc1ccccc1Cl,20.6µM*,-58.8*,u,u,20.6µM*
CN1CCc2c(sc3nc(NN)n(Cc4ccccc4)c(=O)c23)C1,-25.0%,20.0,6.9%,9.7%,-3.6%
COc1ccc(C(=O)NCC2Cc3cccc(-c4ccc(S(C)(=O)=O)cc4)c3O2)c(OC)n1 (stereo unspecified),-9.0%,x,x,x,10.3%[9.04 µM]
COCOCCn1cc(CN2CCS(=O)(=O)N(Cc3ccc(-c4ccc(Cl)nc4)cc3)C(C)C2=O)nn1 (stereo unspecified),u,-3.7,-1.9%,-1.5%,-22.4%
CN(C)S(=O)(=O)c1ccc2c(c1)Cc1cc(S(=O)(=O)N(C)C)ccc1-2,-9.3%,-1.6,u,0.9%,16.1%
Cc1cccc(NC(=S)N(CCCN2CCOCC2)Cc2cn(C)c3ccccc23)c1,u,-7.2,-6.7%,0.3%,18.4µM*
CC1(C)Cc2ccccc2C2CC(O)C(=O)N21 (stereo unspecified),u,-1.1,7.4%,18.9%,14.6µM*
CCOC(=O)[C@H]1[C@H]2COc3ccc(Br)cc3[C@@H]2N2C(=O)c3ccc(Cl)cc3NC(=O)[C@@]12C,18.4µM*,u,5.0%,7.4%,18.4µM*
CCN(C(=O)COC(=O)c1cc([N+](=O)[O-])ccc1N1CCOCC1)c1ccccc1,14.6µM*,-1.3,1.5%,u,u
CC(C#N)Sc1nnc(Nc2ccccc2)s1 (stereo unspecified),18.4µM*,-3.5,15.2%,15.7%,-105.6%
Cc1ccc(Cn2nnc(C(=O)Nc3cc(C)ccc3C)c2N)cc1,-6.7%,4.9,-4.0%,-12.3%,u
CCCCn1c(N)c(N(CCOC)C(=O)COc2ccc(Cl)cc2)c(=O)[nH]c1=O,9.6%,3.0,4.9%,1.0%,-3.0%
Nc1sc(-c2ccccc2)c(Cc2ccccc2)c1C(=O)O,13.7%,-3.4,6.0%,2.5%,-4.8%
CC1(C(=O)NS(=O)(=O)C2CC2)CCCN(C(=O)c2ccc3c(c2)OCO3)C1 (stereo unspecified),5.8µM*,0.0,u,u,7.31µM*
Cc1cc(C(=O)N2CCN(c3ccc([N+](=O)[O-])cc3)CC2)co1,u,-4.8,-0.8%,-1.7%,u
SMILES,TDP1 cell noCPT,IL1B secr inh,HT1080NT lethal,HT1080 IDH1KD tx,DT40 TDP1 CPT
Fc1ccc(-c2nc3c4ccccc4ccn3c2Cc2cccc(Cl)c2)cc1,16.4µM*,36.8,-33.6%,-23.0%,16.4µM*
CCNC(=S)N1CCN(c2nc(CC)nc3sc4c(c23)CCCC4)CC1,u,-56.7*,-8.4%,-10.6%,u
COC(=O)c1ccc(NC(=O)CC2C(=O)N(c3cccc(OC)c3)C(=O)N2Cc2ccco2)cc1 (stereo unspecified),u,x,x,x,16.4µM*
O=C(NC1CCCC1)C1c2ccccc2OCC(=O)N1C1CC1 (stereo unspecified),-8.2%,42.2,17.3%,12.2%,8.8%
COc1cccc(/C=C/C(=O)c2ccc3c(c2)OCO3)c1OC,18.4µM*,-19.7,-10.0%,u,u
CC(=O)NCCNc1nc(-c2ccccc2C)nc2ccccc12,-23.7%,x,x,x,-25.6%
COC(=O)/C=c1\sc2ncnn2c1=O,13µM*,-3.6,1.9%,-2.9%,5.8µM*
O=C1NC(c2ccccc2)=C(c2nc3ccccc3s2)C(c2ccc(O)cc2)N1 (stereo unspecified),u,-4.9,7.94µM*,5.62µM*,-3.9%
Cn1ccc2c(-c3ccc(F)nc3)cc3c(c21)C1CCC3O1 (stereo unspecified),u,55.1,12.2%,20.4%,u
Cc1c(C(=O)N2CCCCC2)c(S(=O)(=O)NCCc2ccc(Cl)cc2)c(C)n1C,20.6µM*,-0.7,10.2%,0.4%,u
Cc1cccc(NC(=O)CSCC(=O)NCc2ccco2)c1,15.0%,12.8,4.8%,0.4%,-7.4%
Cc1ccc(NC(=O)CSc2nnc3[nH]c(=O)cc(-c4ccccc4)n23)cc1Cl,3.6%,x,x,x,-7.2%
Cn1c(=O)c2c(nc(NCc3ccccc3)n2Cc2ccccc2)n(C)c1=O,4.11µM*,x,x,x,8.2µM*
O=C(Nc1ccc(C(=O)O)cc1)/C(=C\C=C\c1ccccc1)NC(=O)c1ccccc1Br,-0.5%,0.9,-0.8%,-11.1%,11.8%
CCOC(=O)c1c(-c2ccc(OC)cc2)oc2c1C(OC(C)=O)CCC2 (stereo unspecified),20.6µM*,-1.5,16.9%,7.0%,u
CC(=O)Nc1cc(OC(C)=O)c2nonc2c1OC(C)=O,18.4µM*,4.8,6.31µM*,3.55µM*,u
Cc1cc(C)c2oc(-c3cccc(NC(=O)COc4ccc(Cl)cc4C)c3C)nc2c1,-0.9%,x,x,x,5.01µM*
CCCN1C(=O)C(Cc2nc3ccccc3c(=O)n2CC)c2cc(Br)ccc21 (stereo unspecified),1.16µM*,x,x,x,1.16µM*
COc1ccccc1-c1cnn2c(NC3CCCC3)cc(C)nc12,20.6µM*,-20.8,16.6%,0.0%,29.1µM*
Cc1ccccc1-n1c(SCC(=O)N/N=C/c2sccc2C)nc2ccccc2c1=O,-4.5%,-7.8,9.4%,10.6%,-1.6%
Cc1ccc(S(=O)(=O)Nc2ccc3nc(C)sc3c2)c(C)c1,14.6µM*,12.2,-16.9%,-0.2%,u

# Bioassay records: PubChem BioAssay, National Center for Advancing Translational Sciences (NCATS)
